Assay [1] can be described thus: A High-Content qHTS Against Drug Library for the Identification of Small Molecules that Inhibit DYT1 Early Onset Primary Dystonia-Associated Cell Pathology (AID 1645839). In outline: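 In this high-content image screen, delE TorsinA mislocalization in inducible Flp-In 293 cells is scored as %pathology, with cell count serving as the counterscreen. Compound exposure lasts 48 h under tetracycline induction in reduced-serum medium.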
(qHTS replaces the single test concentration by a dilution series.)

Assay [2] can be described thus: Cytotoxicity counterscreen for inhibitors of SARS-CoV-2 cell entry (AID 1645845). Further: nearly all actives have a fitted effect of over 50% in size. In outline:
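48 h compound treatment (after 1 h preincubation), HEK293-ACE2 cells, 37 C/5% CO2; ATP luminescence endpoint; normalized to cell wells and media blanks.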

Assay [3] in a line: Primary qHTS to identify inhibitors of SARS-CoV-2 cell entry (AID 1645846). Further: nearly all actives have a fitted effect of over 45% in size. Further: potency means the concentration at half of the fitted maximal effect. The following applies: activity change, negative = inhibition: at 57.1 µM (top of the series) unless noted. In outline: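 HEK293-ACE2 (Expi293F, stable hACE2), 1500 cells/well, o/n 37C; cpd 23 nL pin, 1 h; MLV-PP w/ SARS-CoV-2-S (Wuhan-Hu-1, Δ19 C-term); 48 h 37C; Bright-Glo luminescence; normalized vs S-PP and bald PP.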

The nature of assay [4]: Primary qHTS for inhibitors of nuclear receptor binding SET domain protein 2 (NSD2) in an isogenic RCH-ACV NSD2 p.E1099K mutant (9B) (AID 1645876; active means well fitted curve in the direction sought with a large enough effect; an effect the other way counts as inactive or inconclusive; further: nearly all actives have a fitted effect of over 70% in size; further: potency means the concentration at half of the fitted maximal effect).
Assay [5] can be described thus: Primary qHTS for inhibitors of nuclear receptor binding SET domain protein 2 (NSD2) in an RCH-ACV wild type WT cells (2C) (AID 1645877; active means well fitted curve in the direction sought with a large enough effect; an effect the other way counts as inactive or inconclusive; further: nearly all actives have a fitted effect of over 70% in size; further: potency means the concentration at half of the fitted maximal effect).
For assay [6], the target named is Cytochrome P450 2D6 (Homo sapiens) (UniProt P10635). Briefly: Cytochrome P450 family 2 subfamily D member 6 (CYP2D6) small molecule antagonists: luciferase biochemical (cell-free) qHTS assay (AID 1645840; active means well fitted curve in the direction sought with a large enough effect in the repeat runs; an effect the other way counts as inactive or inconclusive; further: nearly all actives have a fitted effect of over 55% in size; further: potency means the concentration at half of the fitted maximal effect; on activity change, negative = inhibition: on the % scale 0 is the no-effect control and ±100 the full control effect). In outline: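 P450-Glo luminescent screen: recombinant CYP2D6 enzyme–proluciferin substrate mix preincubated with compound 10 min at room temperature, then NADPH regeneration added for 1 h at room temperature. Detection reagent added for 20 min; luciferin light read as relative luminescence units.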

In the next assay the target is Papain (Carica papaya) (UniProt P00784). Briefly: Primary qHTS assay for inhibitors of the protease papain (AID 1645873; active means well fitted curve in the direction sought with a large enough effect; an effect the other way counts as inactive or inconclusive;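 further: papain turnover of Z-FR-AMC read as the AMC fluorescence gain over 10 min; on the % scale 0 is the no-effect control and ±100 the full control effect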).
Assay [7] addresses Cytochrome P450 2C9 (Homo sapiens) (UniProt P11712). Briefly: Cytochrome P450 family 2 subfamily C member 9 (CYP2C9) small molecule antagonists: luciferase biochemical (cell-free) qHTS assay (AID 1645842; active means well fitted curve in the direction sought with a large enough effect in the repeat runs; an effect the other way counts as inactive or inconclusive; further: nearly all actives have a fitted effect of over 55% in size; further: potency means the concentration at half of the fitted maximal effect; on activity change, negative = inhibition: on the % scale 0 is the no-effect control and ±100 the full control effect). In outline:
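Luminescence, after 20 min with luciferin detection reagent, reflected CYP2C9 turnover during a 1 h NADPH-driven reaction at 37C. Enzyme-substrate mix contained 0.4% bovine serum albumin and was preincubated with compound 10 min at room temperature.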

Assay [8] concerns the target Cytochrome P450 3A4 (Homo sapiens) (UniProt P08684). Briefly: Cytochrome P450 family 3 subfamily A member 4 (CYP3A4) small molecule antagonists: luciferase qHTS assay (AID 1645841; active means well fitted curve in the direction sought with a large enough effect in the repeat runs; an effect the other way counts as inactive or inconclusive; further: nearly all actives have a fitted effect of over 45% in size). In outline: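 Luminescent CYP3A4 activity readout: compounds plus enzyme-substrate mix 10 min at room temperature, reaction started with NADPH regenerating system for 1 h, stopped with detection reagent, read after 20 min. Ketoconazole served as control.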

Molecules are shown by their SMILES. “And” between values parts separate entries of the source, which are not always exact repeats. Identical values can stand only once. Results filed as inconclusive are left out. The source made the active and inactive calls. Unless noted, the call rests on the fitted dose curve.

Sequence of Cytochrome P450 2D6 (Homo sapiens) (P10635 whole entry, looked up): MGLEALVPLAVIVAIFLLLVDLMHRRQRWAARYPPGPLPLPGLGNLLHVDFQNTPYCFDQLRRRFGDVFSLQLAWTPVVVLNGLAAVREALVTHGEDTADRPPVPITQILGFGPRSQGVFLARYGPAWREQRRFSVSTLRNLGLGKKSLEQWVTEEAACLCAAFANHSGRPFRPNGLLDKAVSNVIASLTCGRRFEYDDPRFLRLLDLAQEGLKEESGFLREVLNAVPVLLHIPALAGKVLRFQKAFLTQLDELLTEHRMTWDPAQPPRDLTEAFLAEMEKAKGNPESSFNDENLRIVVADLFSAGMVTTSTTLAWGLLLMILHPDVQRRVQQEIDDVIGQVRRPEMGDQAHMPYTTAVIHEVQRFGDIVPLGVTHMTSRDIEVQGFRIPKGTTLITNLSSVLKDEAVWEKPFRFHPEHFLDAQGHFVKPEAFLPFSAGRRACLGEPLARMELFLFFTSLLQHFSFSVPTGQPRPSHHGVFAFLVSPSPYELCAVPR
Sequence of Papain (Carica papaya) (P00784 whole entry, looked up): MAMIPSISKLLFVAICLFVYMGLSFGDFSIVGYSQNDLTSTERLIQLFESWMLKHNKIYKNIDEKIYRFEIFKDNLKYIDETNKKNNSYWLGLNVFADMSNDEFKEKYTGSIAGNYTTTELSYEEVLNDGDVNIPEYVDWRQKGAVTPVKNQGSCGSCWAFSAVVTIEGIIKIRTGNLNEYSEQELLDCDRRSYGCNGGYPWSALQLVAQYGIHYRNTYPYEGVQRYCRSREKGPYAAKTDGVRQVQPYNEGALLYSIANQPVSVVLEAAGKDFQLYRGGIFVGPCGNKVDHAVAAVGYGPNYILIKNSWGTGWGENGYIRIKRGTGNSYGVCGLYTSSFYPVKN
Sequence of Cytochrome P450 2C9 (Homo sapiens) (P11712 whole entry, looked up): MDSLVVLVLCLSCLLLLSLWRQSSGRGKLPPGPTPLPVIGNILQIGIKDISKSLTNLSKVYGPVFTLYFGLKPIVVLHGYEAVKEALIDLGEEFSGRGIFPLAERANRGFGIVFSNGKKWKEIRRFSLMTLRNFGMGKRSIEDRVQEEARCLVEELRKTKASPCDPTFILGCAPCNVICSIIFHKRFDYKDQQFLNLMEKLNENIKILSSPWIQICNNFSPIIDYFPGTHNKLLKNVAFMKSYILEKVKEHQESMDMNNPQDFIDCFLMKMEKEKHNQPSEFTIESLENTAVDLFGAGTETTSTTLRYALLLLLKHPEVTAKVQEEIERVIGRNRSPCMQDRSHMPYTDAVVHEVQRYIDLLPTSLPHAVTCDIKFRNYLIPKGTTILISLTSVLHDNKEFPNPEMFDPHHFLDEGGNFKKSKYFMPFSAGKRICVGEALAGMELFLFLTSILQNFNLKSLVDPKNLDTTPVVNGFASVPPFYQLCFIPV
Sequence of Cytochrome P450 3A4 (Homo sapiens) (P08684 whole entry, looked up): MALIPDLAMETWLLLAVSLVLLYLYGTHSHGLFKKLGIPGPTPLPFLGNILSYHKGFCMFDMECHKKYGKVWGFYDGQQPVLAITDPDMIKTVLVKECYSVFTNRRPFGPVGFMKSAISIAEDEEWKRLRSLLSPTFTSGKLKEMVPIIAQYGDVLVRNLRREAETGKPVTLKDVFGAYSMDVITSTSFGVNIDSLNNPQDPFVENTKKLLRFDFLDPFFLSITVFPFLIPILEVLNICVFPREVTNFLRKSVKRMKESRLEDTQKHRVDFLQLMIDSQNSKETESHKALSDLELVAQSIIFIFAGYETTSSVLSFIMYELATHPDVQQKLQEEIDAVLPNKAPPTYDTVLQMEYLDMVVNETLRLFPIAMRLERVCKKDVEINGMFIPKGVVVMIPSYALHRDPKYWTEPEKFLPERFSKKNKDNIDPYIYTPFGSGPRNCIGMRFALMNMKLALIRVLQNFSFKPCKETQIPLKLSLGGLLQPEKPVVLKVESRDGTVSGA

Take `CC[C@@H](CO)NC(=O)[C@@H]1C=C2c3cccc4[nH]cc(c34)C[C@H]2N(C)C1`: the Potency result in assay [1], in [2], in [4] and in assay [5] was “inactive” throughout. The activity change, negative = inhibition in assay [3] was -4.87%.

In the case of `N[C@@H](Cc1ccc(Oc2cc(I)c(O)c(I)c2)c(I)c1)C(=O)O`, the Potency entry in assay [1], in assay [4] and in [5] was “inactive” throughout. For the same molecule, in assay [6], the Potency is 19.5 µM (active).

On to `CN(C)[C@@H]1C(=O)C(C(N)=O)=C(O)[C@@]2(O)C(=O)C3=C(O)c4c(O)cccc4[C@@](C)(O)[C@H]3C[C@@H]12`, for which the Potency entry in assay [1], in [2], in [4] and in assay [5] was “inactive” each time. Further, the Potency in assay [6] was 15.5 µM (active).

Consider `CC(C)(C)NCC(O)c1cc(Cl)c(N)c(Cl)c1` (centres undefined), for which the Potency entry in assay [1], in assay [2], in [4] and in assay [5] was “inactive” in each case. Moreover, the activity change, negative = inhibition in assay [3] amounted to 0.184%.

Regarding `N#CC(C#N)=Cc1ccc(O)c(O)c1`, the Potency result (in assay [1]; with Papain (Carica papaya)) was “inactive” each time. For the same molecule, the values for the Potency in [4] and in [5] were 9.44 µM (active) and 10.6 µM (active), respectively.

As for `O=P1(NCCCl)OCCCN1CCCl` (centres undefined), the Potency result in assay [1], in assay [3], in assay [4] and in [5] was “inactive” each time. The activity change, negative = inhibition in [3] was -11%.

In the case of `CN1C(=S)CN=C(c2ccccc2)c2cc(Cl)ccc21`, in assay [1], the Potency result is “inactive”. Further, the Potency in assay [7] was 12.3 µM (active).

For the molecule `CCC1(C2=NCCN2)Cc2ccccc2O1` (centres undefined), the Potency result (in [1]; in assay [7]; with Papain (Carica papaya)) was “inactive” in each case.

For the molecule `OCCOc1ccccc1`, the Potency result in [1], in [6], in assay [2], in [4] and in assay [5] was “inactive” each time.

As to `CC[C@@H](CO)NC(=O)[C@@H]1C=C2c3cccc4c3c(cn4C)C[C@H]2N(C)C1`, the Potency entry (in assay [1]; with Papain (Carica papaya)) was “inactive” each time. Also, the Potency in [6] was 12.3 µM (active).

With `CCCC1CCCCN1` (centres undefined), the Potency entry in [1], in assay [2], in assay [3], in assay [4] and in assay [5] was “inactive” throughout.

Regarding `CC[N+]1(C)CCCC(OC(=O)C(O)(c2ccccc2)c2ccccc2)C1` (centres undefined), the Potency result in assay [1], in [4] and in assay [5] was “inactive” throughout. For the same molecule, the Potency in assay [6] was 2.75 µM (active).

As to `Oc1cc(Cl)ccc1Oc1ccc(Cl)cc1Cl`, the Potency entry in [1] is “inactive”. Besides, the Potency was 8.64 µM (active) and 11 µM (active) in assay [6]; 25.1 µM (active) in [3]; 6.24 µM (active) in assay [4]; 6.24 µM (active) in [5].

In the case of `CC(=O)[C@H]1CC[C@H]2[C@@H]3CC[C@H]4C[C@H](O)CC[C@]4(C)[C@H]3C(=O)C[C@]12C`, the Potency result in assay [1] is “inactive”.

As to `CN1C[C@H](CNC(=O)OCc2ccccc2)C[C@@H]2c3cccc4c3c(cn4C)C[C@H]21`, the call in assay [8] was inactive.

As to `O=c1[nH]cc(F)c(=O)[nH]1`, the Potency entry in assay [2] was “inactive”. In assay [3], the Potency is 11.2 µM (active) and 14.1 µM (active).

On to `COc1cc(Cc2cnc(N)nc2N)cc(OC)c1OC`, for which the Potency entry in assay [2] and in assay [3] was “inactive” in each case.

`CN(C/C=C/C#CC(C)(C)C)Cc1cccc2ccccc12`: in [2], the Potency result was “inactive”. The activity change, negative = inhibition in assay [3] was -3.95%.

For the molecule `Cc1cc(C)cc(OCC2CNC(=O)O2)c1` (centres undefined), the Potency result in assay [2] and in assay [3] was “inactive” in each case.

With `OCCN1CCN(CCCN2c3ccccc3Sc3ccc(C(F)(F)F)cc32)CC1`, the Potency result in assay [2] and in assay [3] was “inactive” each time.

Regarding `Cc1ccc(-n2nc(C(C)(C)C)cc2NC(=O)Nc2ccc(OCCN3CCOCC3)c3ccccc23)cc1`, the Potency result in [2] was “inactive”. In assay [3], the activity change, negative = inhibition was -13.7%.

As to `Nc1nc(N)c2nc(-c3ccccc3)c(N)nc2n1`, the Potency entry in assay [2] and in assay [3] was “inactive” throughout.

`NCCCC(O)(P(=O)(O)O)P(=O)(O)O`: the Potency entry in assay [2] is “inactive”. Besides, in assay [3], the activity change, negative = inhibition was -4.6% and -17.5%.

Turning to `Cc1nc2n(c(=O)c1CCN1CCC(c3noc4cc(F)ccc34)CC1)CCCC2`, the Potency entry in [2] and in assay [3] was “inactive” throughout.

For the molecule `O=C1NC(c2ccccc2)(c2ccccc2)C(=O)N1COP(=O)(O)O`, the Potency entry in [2] was “inactive”. For the same molecule, the activity change, negative = inhibition in assay [3] is -4.89%.

Take `OCCN1C[C@H](O)[C@@H](O)[C@H](O)[C@H]1CO`: the Potency result in assay [2] was “inactive”. For the same molecule, the activity change, negative = inhibition in assay [3] is -28.6% and -30.5%.

As to `CCCCS(=O)(=O)N[C@@H](Cc1ccc(OCCCCC2CCNCC2)cc1)C(=O)O`, the Potency result in [2] and in [3] was “inactive” in each case.

`O=C1OCCN1/N=C/c1ccc([N+](=O)[O-])o1`: the Potency entry in [2] and in assay [3] was “inactive” in each case.

As to `O=C1N=C(O)CN1/N=C/c1ccc(-c2ccc([N+](=O)[O-])cc2)o1`, the Potency entry in assay [2] and in assay [3] was “inactive” each time.

For the molecule `O=C1[C@H](CC[C@H](O)c2ccc(F)cc2)[C@@H](c2ccc(O)cc2)N1c1ccc(F)cc1`, the Potency entry in assay [2] is “inactive”. Moreover, the activity change, negative = inhibition in [3] is 1.63% and -17.2%.

Regarding `Fc1ccc([C@@H]2CCNC[C@H]2COc2ccc3c(c2)OCO3)cc1`, the Potency entry in assay [2] is “inactive”. The activity change, negative = inhibition in [3] was -4.22%.

In the case of `CC1=C(C(=O)O)N2C(=O)[C@@H](NC(=O)[C@H](N)c3ccccc3)[C@H]2SC1`, in [2], the Potency result was “inactive”. For the same molecule, the activity change, negative = inhibition in assay [3] is -1.93%.

Regarding `C[C@H]1[C@H](NC(=O)/C(=N/OC(C)(C)C(=O)O)c2csc(N)n2)C(=O)N1S(=O)(=O)O` (stereo in doubt), the Potency entry in assay [2] and in [3] was “inactive” throughout.

In the case of `O=C(O)CCCc1ccccc1`, the Potency result in assay [2] and in assay [3] was “inactive” in each case.

As to `CC(C)(C(=O)O)c1ccc(C(O)CCCN2CCC(C(O)(c3ccccc3)c3ccccc3)CC2)cc1` (centres undefined), the Potency entry in assay [2] and in assay [3] was “inactive” each time.

With `CN(C)c1ccc(O)c2c1C[C@H]1C[C@H]3[C@H](N(C)C)C(=O)C(C(N)=O)=C(O)[C@@]3(O)C(=O)C1=C2O`, in assay [2], the Potency result was “inactive”. The activity change, negative = inhibition in [3] is -8.61%.

Source of the values: PubChem BioAssay (NCATS).
